The text below walks through data of PubChem BioAssay (Tox21).

Experiment [1] relates to thyroid hormone receptor (rat, GH3 cells). Briefly: qHTS assay to identify small molecule agonists of the thyroid receptor (TR) signaling pathway (AID 743066; calls by dose curve). On the technique in general: In qHTS, concentration-response curves come from the screen itself.
A short description of experiment [2]: qHTS assay to identify small molecule antagonists of the estrogen receptor alpha (ER-alpha) signaling pathway - cell viability counter screen (AID 743074; calls by dose curve;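 note: HEK293 cells carrying ER-alpha-UAS-bla reporter stimulated with 17beta-estradiol; nearly all actives have a fitted effect of over 45% in size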).
Experiment [3] can be described thus: qHTS assay to identify small molecule antagonists of the estrogen receptor alpha (ER-alpha) signaling pathway using the BG1 cell line - cell viability counter screen (AID 743081).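 Note: compound given together with 17beta-estradiol as the ER stimulus; nearly all actives have a fitted effect of over 45% in size.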
In another experiment the target is Aromatase (Homo sapiens) (UniProt P11511). Put plainly: qHTS assay to identify aromatase inhibitors (AID 743083). Note: nearly all actives have a fitted effect of over 55% in size.
Aromatase (Homo sapiens), sequence (P11511 whole entry, looked up): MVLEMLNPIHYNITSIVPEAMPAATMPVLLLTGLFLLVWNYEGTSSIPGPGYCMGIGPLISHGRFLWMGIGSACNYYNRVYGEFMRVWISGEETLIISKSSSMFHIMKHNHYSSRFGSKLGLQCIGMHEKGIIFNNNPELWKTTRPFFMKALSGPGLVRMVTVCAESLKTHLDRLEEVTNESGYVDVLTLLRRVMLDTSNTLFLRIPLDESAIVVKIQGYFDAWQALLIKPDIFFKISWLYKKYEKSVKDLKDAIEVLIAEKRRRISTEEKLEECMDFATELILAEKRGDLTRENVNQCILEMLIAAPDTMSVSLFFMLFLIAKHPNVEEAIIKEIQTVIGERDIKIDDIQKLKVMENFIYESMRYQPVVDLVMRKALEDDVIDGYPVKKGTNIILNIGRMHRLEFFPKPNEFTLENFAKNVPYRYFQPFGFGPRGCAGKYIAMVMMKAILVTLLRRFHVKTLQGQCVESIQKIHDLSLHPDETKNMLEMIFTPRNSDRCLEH
Experiment [4] concerns the target Estrogen receptor (Homo sapiens) (UniProt P03372). Put plainly: qHTS assay to identify small molecule antagonists of the estrogen receptor alpha (ER-alpha) signaling pathway (AID 743069; active = well fitted curve in the direction sought with a large enough effect in the signal ratio in the repeat runs, not every such curve was filed as active; inconclusive = weak or mixed curves, or effect the other way; inactive = no such curve, though single readings can be large or run the other way; the % refers to the signal ratio). The procedure, abridged: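 A 17beta-estradiol challenge was applied right after compound transfer to ER-alpha-UAS-bla HEK293 cells previously kept in charcoal-stripped serum. Plates stood 18 hr at 37C and 5% CO2; fluorescence was read following 2 hr FRET substrate loading at room temperature.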

Experiment [5] has the same target. Briefly: qHTS assay to identify small molecule agonists of the estrogen receptor alpha (ER-alpha) signaling pathway (AID 743075; calls by dose curve;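 note: HEK293 GripTite cells with ER-alpha and UAS-driven beta-lactamase reporter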; note: potency is the fitted concentration of half-maximal effect).
Experiment [6] shares this target. Put plainly: qHTS assay to identify small molecule agonists of the estrogen receptor alpha (ER-alpha) signaling pathway using the BG1 cell line (AID 743079). Note: nearly all actives have a fitted effect of over 20% in size. Note: potency is the fitted concentration of half-maximal effect. As to conditions: BG1Luc4E2 cells, ERE-luciferase agonist, 22 h.
Experiment [7] is described as follows: qHTS assay to identify small molecule antagonists of the estrogen receptor alpha (ER-alpha) signaling pathway using the BG1 cell line (AID 743080; calls by dose curve;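 note: BG1 cells stimulated with 17beta-estradiol alongside compound; nearly all actives have a fitted effect of over 25% in size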). An outline of the steps: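 BG1-Luc-4E2 cells (endogenous full-length ER-alpha, 4xERE luciferase) hormone-starved 5 days in charcoal-stripped FBS, plated 4,000/well for 24 h, then compound plus 17beta-estradiol for 21.5 h at 37 C; ONE-Glo luminescence read.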

The nature of experiment [8]: qHTS assay to identify small molecule antagonists of the thyroid receptor (TR) signaling pathway (AID 743065). Note: nearly all actives have a fitted effect of over 55% in size. The procedure, abridged: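 GH3.TRE-Luc rat pituitary cells carrying two TR response elements driving luciferase were plated for 4 h, given compound plus 1 nM T3 (final), and incubated 23.5 h at 37 C. ONE-Glo luminescence measured reporter inhibition; CellTiter-Fluor fluorescence tracked cytotoxicity.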

Experiment [9] can be described thus: qHTS assay to identify small molecule antagonists of the thyroid receptor (TR) signaling pathway - cell viability counter screen (AID 743064). Note: nearly all actives have a fitted effect of over 50% in size. An outline of the steps: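 In-well cytotoxicity read by CellTiter-Fluor (30 min, 37 C) following 23.5 h exposure of GH3 cells bearing a TRE-luciferase sensor. Compounds were added alongside 1 nM (final) T3 to drive TR transactivation.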

Molecules are shown by their SMILES. A number with no mark means an inactive call. Calls of active or inactive are those of the source. Unless noted, calls come from the whole dose curve; as a rule, active = well fitted curve in the direction sought with a large enough effect in the repeat runs; inconclusive = weak or mixed curves; inactive = no such curve, though single readings can be large; an effect the other way counts as inactive or inconclusive.
% is set by controls: 0 for no effect and ±100 for the full control effect.

Estrogen receptor (Homo sapiens), sequence (P03372 whole entry, looked up): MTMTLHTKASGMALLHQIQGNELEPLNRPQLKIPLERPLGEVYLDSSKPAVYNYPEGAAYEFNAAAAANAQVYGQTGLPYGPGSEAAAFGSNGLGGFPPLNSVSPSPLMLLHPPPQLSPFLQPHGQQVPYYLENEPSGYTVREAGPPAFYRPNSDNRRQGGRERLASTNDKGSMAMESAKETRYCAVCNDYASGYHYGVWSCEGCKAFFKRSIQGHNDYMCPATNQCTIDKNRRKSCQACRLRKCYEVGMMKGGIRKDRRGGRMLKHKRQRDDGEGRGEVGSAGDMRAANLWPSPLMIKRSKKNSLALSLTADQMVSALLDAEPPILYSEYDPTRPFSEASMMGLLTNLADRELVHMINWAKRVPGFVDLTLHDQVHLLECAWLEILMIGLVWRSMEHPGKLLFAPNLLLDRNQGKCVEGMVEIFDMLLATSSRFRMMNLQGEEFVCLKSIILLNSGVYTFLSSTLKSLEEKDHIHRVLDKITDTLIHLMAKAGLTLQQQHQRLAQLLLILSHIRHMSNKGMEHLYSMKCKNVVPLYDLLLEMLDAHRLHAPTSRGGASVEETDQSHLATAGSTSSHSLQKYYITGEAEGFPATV

As to `CON(C)C(=O)Nc1ccc(Br)c(Cl)c1`, the Potency result (in experiment [1]; in experiment [2]; in experiment [3]; in the experiment with Aromatase (Homo sapiens)) was “inactive” each time.

`CC(C)(N)Cc1ccc(Cl)cc1`: the Potency result in [1], in [4], in experiment [2], in [5], in [7] and in [3] was “inactive” each time. Moreover, the Potency result with Aromatase (Homo sapiens) was “inactive”. The activation in experiment [6] (at 70.3 µM (top of the series)) was 0.193%.

As to `CCNP(=S)(OC)O/C(C)=C/C(=O)OC(C)C` (stereo not drawn), the Potency result in [8], in experiment [1], in experiment [4], in experiment [2], in [5] and in experiment [7] was “inactive” in each case. Also, the Potency result (in experiment [3]; in the experiment with Aromatase (Homo sapiens)) was “inactive” each time. The activation in [6] (at 70.3 µM (top of the series)) is 10.8%.

Turning to `O=C(Cl)C(Cl)Cl`, the Potency entry in experiment [8], in experiment [1], in experiment [4], in experiment [2], in [5] and in experiment [7] was “inactive” throughout. Further, the Potency entry (in experiment [3]; with Aromatase (Homo sapiens)) was “inactive” each time. In addition, the activation in [6] (at 70.3 µM (top of the series)) was 0.358%.

For the compound `C[N+]1(C)CCCCC1`, the Potency result (in experiment [8]; in experiment [2]; in [3]; in the experiment with Aromatase (Homo sapiens)) was “inactive” throughout.

As for `CC[C@@H](CO)NC(=O)[C@@H]1C=C2c3cccc4c3c(cn4C)C[C@H]2N(C)C1`, the Potency result in [9], in experiment [1], in [2], in experiment [5], in [7] and in experiment [3] was “inactive” each time. In the experiment with Aromatase (Homo sapiens), the Potency result was “inactive”. Moreover, in experiment [6] (at 70.3 µM (top of the series)), the activation is 13.7%.

With `C=C(Cl)CCl`, the Potency result in experiment [8], in experiment [1], in experiment [4], in [2], in experiment [5] and in experiment [7] was “inactive” throughout. Besides, the Potency entry (in experiment [3]; with Aromatase (Homo sapiens)) was “inactive” in each case. Further, in experiment [6] (at 70.3 µM (top of the series)), the activation is 0.667%.

Regarding `c1ccc2c(c1)CCNC2`, the Potency result (in [9]; in [2]; in experiment [3]; with Aromatase (Homo sapiens)) was “inactive” throughout.

Regarding `CCNc1nc(Cl)nc(NC(C)(C)C)n1`, the Potency result in experiment [8], in experiment [1], in experiment [4], in experiment [2], in experiment [7] and in [3] was “inactive” throughout. Besides, the Potency result with Aromatase (Homo sapiens) was “inactive”. Further, the figures for the Potency in experiment [5] and in experiment [6] were 61.6 µM [inconclusive] (active) and 9.69 µM (active), respectively.

Consider `CCOc1cc(OP(=S)(OC)OC)nc(CC)n1`, for which the Potency entry in experiment [9], in experiment [4], in experiment [2], in [5], in experiment [7] and in [3] was “inactive” each time. The Potency entry in the experiment with Aromatase (Homo sapiens) is “inactive”. Further, the activation in [6] (at 70.3 µM (top of the series)) was -2.44%.

As to `CCC1(c2ccccc2)C(=O)N(COC)C(=O)N(COC)C1=O`, the Potency entry (in [8]; in experiment [1]; in [2]; in experiment [3]; in the experiment with Aromatase (Homo sapiens)) was “inactive” in each case.

`CC(Cc1ccccc1)NCCn1cnc2c1c(=O)n(C)c(=O)n2C` (stereo not drawn): the Potency result (in experiment [8]; in experiment [1]; in experiment [4]; in [5]; in experiment [3]; in the experiment with Aromatase (Homo sapiens)) was “inactive” throughout. The activation in experiment [6] (at 70.3 µM (top of the series)) is -17.2%.

Turning to `O=C(NC(=O)c1c(F)cccc1F)Nc1cc(Cl)c(F)c(Cl)c1F`, the Potency result in experiment [9], in [4], in [2], in experiment [5], in experiment [7] and in experiment [3] was “inactive” in each case. For the same compound, the Potency entry with Aromatase (Homo sapiens) is “inactive”. Besides, the activation in experiment [6] (at 70.3 µM (top of the series)) was 11.8%.

Take `CN(C)C1CCCCC1`: the Potency result in [8], in [1], in experiment [4], in experiment [2], in experiment [5] and in experiment [7] was “inactive” throughout. For the same compound, the Potency entry (in experiment [3]; with Aromatase (Homo sapiens)) was “inactive” throughout.

Regarding `O=C(Cl)/C=C/C(=O)Cl`, the Potency entry in [8], in [1], in [4], in experiment [5], in [7] and in experiment [3] was “inactive” each time. The Potency result with Aromatase (Homo sapiens) is “inactive”. Also, in experiment [6] (at 95 µM (top of the series)), the activation was 5.56%.

For `O=C(Cl)OCc1ccccc1`, the Potency result (in [4]; in experiment [2]; in experiment [5]; in experiment [7]; in experiment [3]; with Aromatase (Homo sapiens)) was “inactive” each time. In addition, in [6] (at 95 µM (top of the series)), the activation was -4.92%.

As to `CCN(CCO)CCn1c(Cc2ccccc2)nc2c1c(=O)n(C)c(=O)n2C`, the Potency result in experiment [8], in experiment [1], in [4], in experiment [2], in [5] and in experiment [7] was “inactive” throughout. Moreover, the Potency result with Aromatase (Homo sapiens) is “inactive”. For the same compound, in experiment [6] (at 70.3 µM (top of the series)), the activation is 6.52%.
